Data reported in PubChem BioAssay AID2283123 (EPA ToxCast).
Inconclusive results are not listed. The source made the active and inactive calls. The calls were made as follows: active = hit-call score of the fitted dose curve at least 0.9, where 1 is the maximum; inconclusive = response in the unintended direction; inactive = score below 0.9.

What follows are compounds tested against rat CYP2E1, Cyp2e1 (gene 25086) (UniProt P05182) (assay: NVS_ADME_rCYP2E1: NovaScreen (NVS) CYP450-related Enzyme Activity (ADME) Assay for rat CYP2E1).
Method: NVS_ADME_rCYP2E1 is a biochemical, single-readout assay that uses extracted gene-proteins in a cell-free assay. Measurements were taken 1 hour after chemical dosing in a 96-well plate.NVS_ADME_rCYP2E1 is one of one assay component(s) measured or calculated from the NVS_ADME_rCYP2E1 assay. It is designed to make measurements of enzyme activity, a form of enzyme reporter, as detected with fluorescence intensity signals by Fluorescence technology.Data from the assay component NVS_ADME_rCYP2E1 was analyzed into 1 assay endpoint. This assay endpoint, NVS_ADME_rCYP2E1, was analyzed in the positive analysis fitting direction relative to Acetonitrile as the negative control and baseline of activity. Using a type of enzyme reporter, loss-of-signal activity can be used to understand changes in the enzymatic activity as they relate to the gene Cyp2e1. Furthermore, this assay endpoint can be referred to as a primary readout, because this assay has produced multiple assay endpoints where this one serves a enzymatic activity function. To generalize the intended target to other relatable targets, this assay endpoint is annotated to the cyp intended target family, where the subfamily is xenobiotic metabolism.
Binding assays used specific radioligands (tritiated, iodinated) with non-radioactive competitive displacement ligands in agonist or antagonist protocols (as indicated) and various reference compounds and inhibitors to titrate specific binding to receptors and transporters. Most enzyme assays (CYPs, kinases, phosphatases, proteases, HDACs) used recombinant protein and specific substrates (fluorescence mostly, some colorimetric and radioactive) and inhibitors, followed by a biochemical separation of substrate and product. All assays for the biochemical HTS were initially run in duplicate at a single concentration (10 uM for CYP450 assays and 25 uM for all others). Assay-chemical combinations meeting a pre-defined threshold (e.g., 30% inhibition and other criteria defined below) were then run in singleton concentration-response format with maximum concentration of 20 uM for CYPs and 50 uM for all others. Each assay was run with positive and negative controls, and concurrent controls on every plate. The follow-up (secondary) screen tested active chemical-pairs in concentration series, as well as a few additional assays not tested in the primary screen, some selected negative inactives, and several cases re-run in the concentration series for confirmatory purposes.

Sequence of rat CYP2E1, Cyp2e1 (gene 25086) (P05182 whole entry, looked up): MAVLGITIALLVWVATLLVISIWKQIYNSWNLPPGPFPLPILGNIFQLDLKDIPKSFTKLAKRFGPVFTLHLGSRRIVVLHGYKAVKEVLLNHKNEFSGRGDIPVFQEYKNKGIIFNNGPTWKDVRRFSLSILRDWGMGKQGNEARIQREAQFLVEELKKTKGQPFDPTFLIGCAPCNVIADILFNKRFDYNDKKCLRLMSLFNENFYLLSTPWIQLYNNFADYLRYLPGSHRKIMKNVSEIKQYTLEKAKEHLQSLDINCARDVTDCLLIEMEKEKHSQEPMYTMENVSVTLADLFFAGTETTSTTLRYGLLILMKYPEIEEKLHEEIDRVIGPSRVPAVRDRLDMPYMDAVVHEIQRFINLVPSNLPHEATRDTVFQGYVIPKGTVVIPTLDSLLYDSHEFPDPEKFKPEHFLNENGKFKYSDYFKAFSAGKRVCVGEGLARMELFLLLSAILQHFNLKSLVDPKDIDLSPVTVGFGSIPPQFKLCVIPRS

Row | Compound | AC50 | outcome
1 | N#CSCSc1nc2ccccc2s1 | 10 µM (active) | 
2 | S=C(S)NCCNC(=S)S.[Mn+2].[S-]C([S-])=NCCN=C([S-])[S-].[Zn+2] |  | inactive
3 | C#CCOC(=O)[C@@H](C)Oc1ccc(Oc2ncc(Cl)cc2F)cc1 | 1.6 µM (active) | 
4 | S=C([S-])NCCNC(=S)[S-].[Mn+2] |  | inactive
